Assay outcomes as filed in PubChem.
Compounds with a hit are over-represented: about 3% of the library has one in this group of screens.
MITF TRPM1 inh = inhibitors of MITF-driven TRPM1 promoter in melanoma cells; hit rate 0.83% among 330,000; SK-MEL-5 TRPM1 promoter luciferase, 24 h; inhibition, % at 12.5 µM;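 active means mean inhibition across replicates of 60% or more, whatever share of single replicates reaches that level; inconclusive means some that reach 60%, reason not given; inactive means mean inhibition across replicates below 60%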
PAX8 inh HTS = PAX8 transcriptional activity inhibition | RMG-I TPO-luciferase reporter, SteadyGlo, 24 h | inhibition, % at 12.6 µM | hit rate 1.2% among 360,000;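 active means mean replicate inhibition at least 60% with every replicate also reaching 60%; inconclusive means only one of the two criteria is met; inactive means mean below 60% and not all replicates reaching 60%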;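 further: luciferase light reporting Pax8 driven TPO promoter activity; plate controls were median of neutral control wells for no effect and mitoxantrone controls for full effect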
Shn3 3UTR inh = inhibitors of Schnurri-3 3'UTR reporter in osteoblasts | inhibition, % at 12.5 µM | AID 588674 | hit rate 0.52% among 360,000 | Clone20 osteoblast Shn3 3'UTR firefly luciferase, 24 h;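 active means mean inhibition of at least 75% with every replicate also reaching 75%; inconclusive means mean inhibition at least 75% but some replicate below; inactive means mean inhibition below 75%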;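 further: 0% = median of neutral control wells and 100% = pilot-screen positive control compound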
Peg3 prom inh-1 = Peg3 promoter activity inhibition; HeLa PEG-Prom luciferase reporter, luminescence, overnight; inhibition, % at 20 µM; hit rate 1.7% among 360,000;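 active means inhibition of at least 50% at 20 µM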
ABHD5 PLIN5 PPI = ABHD5-PLIN5 protein interaction inhibition. inhibition, % at 4 µM. Split G. princeps luciferase complementation, luminescence, 4 h. AID 602281. Q00G26+Q8WTS1. hit rate 0.78% among 360,000;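 active means inhibition above the mean inhibition across every tested compound plus 3 SD, cut at about 22% in these data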;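 further: 0% = DMSO only wells and the 100% control is not disclosed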
Target sequence (Q00G26 whole entry, looked up): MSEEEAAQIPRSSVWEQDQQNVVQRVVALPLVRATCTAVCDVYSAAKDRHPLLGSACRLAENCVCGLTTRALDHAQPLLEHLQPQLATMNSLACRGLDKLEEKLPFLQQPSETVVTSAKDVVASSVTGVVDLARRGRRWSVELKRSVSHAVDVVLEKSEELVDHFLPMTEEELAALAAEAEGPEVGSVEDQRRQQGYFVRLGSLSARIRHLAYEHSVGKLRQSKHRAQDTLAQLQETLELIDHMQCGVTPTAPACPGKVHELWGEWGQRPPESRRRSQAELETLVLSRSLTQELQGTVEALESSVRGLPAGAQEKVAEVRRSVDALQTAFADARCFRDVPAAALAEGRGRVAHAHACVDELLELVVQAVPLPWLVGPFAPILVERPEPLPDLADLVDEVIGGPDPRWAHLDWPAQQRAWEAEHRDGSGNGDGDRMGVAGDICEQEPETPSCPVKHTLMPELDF
Target sequence (Q8WTS1 whole entry, looked up): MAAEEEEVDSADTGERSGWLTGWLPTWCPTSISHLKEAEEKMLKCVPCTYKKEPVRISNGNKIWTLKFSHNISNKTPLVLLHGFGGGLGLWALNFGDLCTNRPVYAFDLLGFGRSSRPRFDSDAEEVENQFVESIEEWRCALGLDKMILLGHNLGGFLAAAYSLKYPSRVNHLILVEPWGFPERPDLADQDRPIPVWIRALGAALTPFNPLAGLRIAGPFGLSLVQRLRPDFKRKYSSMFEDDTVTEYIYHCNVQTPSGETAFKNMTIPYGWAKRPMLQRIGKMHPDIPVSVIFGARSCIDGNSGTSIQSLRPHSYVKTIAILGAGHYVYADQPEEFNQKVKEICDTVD
EWS-Fli inh = blocks EWS/Fli oncoprotein-driven transcription; A673 NR0B1-luciferase reporter, viability-normalised; inhibition, % at 12.6 µM; hit rate 0.67% among 350,000; AID 651661;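 active means mean inhibition of at least 50% after viability correction, with every replicate also passing that limit; inconclusive means mean reaches 50% but only one of two replicates passes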;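 further: firefly luciferase signal divided by Alamar Blue viability fluorescence both relative to DMSO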
Peg3 prom inh-2 = confirmation of Peg3 promoter inhibitors | HeLa PEG-Prom luciferase reporter, luminescence, overnight | inhibition, % at 20 µM | shares compounds with Peg3 prom inh-1 | hit rate 84% among 1,300;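 active means at 20 µM dose, 40% or more inhibition averaged across four replicates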
Starred values were filed as active, the others as inactive.

`COc1cc(/C=C2\SC(=Nc3ccccc3OC)NC2=O)ccc1O` gave MITF TRPM1 inh 46.2, PAX8 inh HTS 70.5*, Shn3 3UTR inh -10.9, Peg3 prom inh-1 64.3*, ABHD5 PLIN5 PPI -11.1, EWS-Fli inh 34.7 and Peg3 prom inh-2 67.9*.
Screening CC1(C)C(=O)C=CC(=O)C(C)(C)C(=O)C=CC(=O)C(C)(C)C2=CC=C(O2)C(C)(C)C(=O)C=CC1=O returned MITF TRPM1 inh 91.7*, PAX8 inh HTS 0.8, Shn3 3UTR inh 9.4, Peg3 prom inh-1 106.1*, ABHD5 PLIN5 PPI 2.2, EWS-Fli inh 10.5 and Peg3 prom inh-2 99.8*.
For COc1cc(C(CCN2CCCC2)c2c(OC)cc(OC)c3ccc(=O)oc23)cc(OC)c1OC (stereo not given) the results were MITF TRPM1 inh -5.2, PAX8 inh HTS 6.7, Shn3 3UTR inh 6.5, Peg3 prom inh-1 -1.9, ABHD5 PLIN5 PPI 2.5 and EWS-Fli inh -5.6.
O=C1[C@H](Cc2ccccc2)NCCCC[C@@H](c2ccc(Cl)cc2)N1Cc1ccc(Cl)cc1 was read as MITF TRPM1 inh -6.3, PAX8 inh HTS 9.0, Shn3 3UTR inh 9.9, Peg3 prom inh-1 76.3*, ABHD5 PLIN5 PPI 6.8, EWS-Fli inh 11.3 and Peg3 prom inh-2 21.6.
CC(=O)Nc1cccc(-c2ccnc3c2CC(C)(C(=O)Nc2cccc(OC(F)(F)F)c2)O3)c1 (stereo not given) was read as Shn3 3UTR inh 19.1, Peg3 prom inh-1 63.1*, ABHD5 PLIN5 PPI -5.5, EWS-Fli inh 52.1* and Peg3 prom inh-2 61.3*.
Screening COc1ccc(-n2ncc3c(N(C)C4CCCCC4)ncnc32)cc1 returned MITF TRPM1 inh 58.8, PAX8 inh HTS -33.8, Shn3 3UTR inh 63.8, Peg3 prom inh-1 71.4*, ABHD5 PLIN5 PPI -0.6, EWS-Fli inh 77.5* and Peg3 prom inh-2 70.6*.
Screening C[C@@H]1CN([C@H](C)CO)C(=O)c2cc(NC(=O)C3CC3)ccc2O[C@H]1CN(C)Cc1ccc(-c2ccccc2)cc1 returned EWS-Fli inh -1.0.
`Oc1ccc(C23CCCC2C2(CCCC2)c2ccc(O)cc2O3)c(O)c1` (stereo not given) gave MITF TRPM1 inh 5.5, PAX8 inh HTS 16.7, Shn3 3UTR inh 20.3, Peg3 prom inh-1 51.4*, ABHD5 PLIN5 PPI 6.3, EWS-Fli inh 2.5 and Peg3 prom inh-2 44.1*.
`CC(=O)c1ccc(Nc2cc(C)nc3ccc(C)cc23)cc1` gave MITF TRPM1 inh 42.0, PAX8 inh HTS 22.1, Shn3 3UTR inh -2.0, Peg3 prom inh-1 81.6*, ABHD5 PLIN5 PPI 7.2, EWS-Fli inh 13.8 and Peg3 prom inh-2 87.3*.
`CCOc1cc(CN2CCN(CCOCCO)CC2)ccc1OC` gave MITF TRPM1 inh 11.3, Shn3 3UTR inh 1.0, Peg3 prom inh-1 9.7 and ABHD5 PLIN5 PPI -0.5.
Screening O=C(Nc1nc2cc3c(cc2s1)OCCO3)c1ccco1 returned MITF TRPM1 inh inconclusive, Shn3 3UTR inh 53.4, Peg3 prom inh-1 66.4*, ABHD5 PLIN5 PPI -1.0, EWS-Fli inh 87.0* and Peg3 prom inh-2 61.7*.
For COc1ccc2c3c([nH]c2c1)[C@@H](CO)N(C(=O)NC(C)C)CC31CN(C(=O)c2cccnc2)C1 the results were EWS-Fli inh 6.3.
`Cc1c(OCC(=O)NC2CC(C)(C)NC(C)(C)C2)ccc2c1oc(=O)c1ccccc12` gave MITF TRPM1 inh 75.6*, PAX8 inh HTS -4.6, Shn3 3UTR inh 11.7, Peg3 prom inh-1 100.3*, ABHD5 PLIN5 PPI 6.6, EWS-Fli inh -4.8 and Peg3 prom inh-2 85.4*.
C[C@H]1CN([C@@H](C)CO)C(=O)c2ccccc2-c2ccccc2CO[C@H]1CN(C)C(=O)[C@@H]1CCCN1C was read as PAX8 inh HTS -17.5 and EWS-Fli inh -0.3.
Screening O=C(O)c1ccc(N=N/C(=N\Nc2ccc(C(=O)O)cc2)c2ccccc2)cc1 returned MITF TRPM1 inh -6.0, PAX8 inh HTS -20.5, Shn3 3UTR inh -21.9, Peg3 prom inh-1 -74.7, ABHD5 PLIN5 PPI 5.4 and EWS-Fli inh -34.6.
O=C(Nc1ccccc1F)N1C[C@@H]2[C@H](c3ccccc31)[C@H](CO)N2C(=O)C1CCCC1 was read as PAX8 inh HTS -80.7 and EWS-Fli inh -23.3.
CCc1ccc(OCCNc2cc(N3CCNC(C)C3)ccc2[N+](=O)[O-])cc1 (stereo not given) was read as MITF TRPM1 inh 78.6*, PAX8 inh HTS 17.6, Shn3 3UTR inh 89.2*, Peg3 prom inh-1 100.4*, ABHD5 PLIN5 PPI 15.9, EWS-Fli inh 32.3 and Peg3 prom inh-2 100.2*.
Screening O=C(NCc1ccc2c(c1)OCO2)c1cccc(C(=O)NCc2ccc3c(c2)OCO3)c1 returned MITF TRPM1 inh 9.4, Shn3 3UTR inh 13.1, Peg3 prom inh-1 18.4 and ABHD5 PLIN5 PPI 0.0.
Cc1cc(C(=O)CSc2nnc(N)s2)c(C)n1CCc1ccc(Cl)cc1 was read as MITF TRPM1 inh -31.2, Shn3 3UTR inh -17.2, Peg3 prom inh-1 -23.6 and ABHD5 PLIN5 PPI -1.8.
Screening CC(C)NC(=O)N(C)C[C@H]1Oc2ncc(C#Cc3ccncc3)cc2C(=O)N([C@H](C)CO)C[C@@H]1C returned EWS-Fli inh -9.2.
O=C(c1cc(-c2ccccn2)nc2ccc(Cl)cc12)N1CCN(CCc2ccccc2)CC1 was read as MITF TRPM1 inh 12.6, PAX8 inh HTS 25.3, Shn3 3UTR inh 10.0, Peg3 prom inh-1 51.1*, ABHD5 PLIN5 PPI 3.6, EWS-Fli inh 8.0 and Peg3 prom inh-2 35.6.
For COc1ccc(NC(=O)c2cc3c(CO)cnc(C)c3oc2=Nc2cccc(C)c2)c(OC)c1 the results were MITF TRPM1 inh -10.4, PAX8 inh HTS 4.1, Shn3 3UTR inh 21.7, Peg3 prom inh-1 89.5*, ABHD5 PLIN5 PPI 8.4, EWS-Fli inh -4.4 and Peg3 prom inh-2 24.8.
`Cn1nnnc1Sc1ncnc2scc(-c3ccc4c(c3)OCO4)c12` gave MITF TRPM1 inh 29.1, PAX8 inh HTS 101.0*, Shn3 3UTR inh -17.4, Peg3 prom inh-1 75.5*, ABHD5 PLIN5 PPI 8.3, EWS-Fli inh 7.1 and Peg3 prom inh-2 77.5*.
Screening CO[C@@H]1CC[C@H]2CCOc3ccc(C#N)cc3C(=O)N(C)[C@@H](C)C(=O)N(C)C[C@@H]1O2 returned PAX8 inh HTS -7.5 and EWS-Fli inh -12.5.
Screening Cc1cc(C=C2C(=O)c3ccccc3C2=O)c(C)n1-c1ccccc1 returned MITF TRPM1 inh 71.6*, Shn3 3UTR inh 20.6, Peg3 prom inh-1 69.1*, ABHD5 PLIN5 PPI -2.2 and Peg3 prom inh-2 64.8*.
